Values joined by “and” are separate entries in the source; they are usually repeats but may differ in a detail not shown here. Equal entries are not always repeated. Records with an inconclusive call do not appear. Where a call stands in place of a potency, no number is given. A structure can be active in one record and inactive in another. Unmarked numbers belong to inactive results. Active and inactive are the calls of the source. The call rests on the fitted dose curve; in most records, active means well fitted inhibition curve with a large enough effect in the repeat runs; inconclusive means weak or mixed curves; inactive means no such curve, though single readings can be large or run the other way.
Assay: qHTS assay to identify small molecule antagonists of the thyroid receptor (TR) signaling pathway (AID 743065); further: nearly all actives have a fitted effect of over 55% in size
Details: GH3.TRE-Luc, T3-stimulated luciferase inhibition, 23.5 h; series mostly up to 70.3 µM; activity, negative = inhibition: at the top concentration
From the text: U.S. Tox21 Program National Center for Advancing Translational Sciences [NCATS] NIH Chemical Genomics Center [NCGC] U.S. Environmental Protection Agency [EPA] National Institutes of Environmental Health Sciences [NIEHS] National Toxicology Program [NTP] U.S. Food and Drug Administration [FDA] Tox21 Assay Overview: Thyroid receptor (TR), a nuclear hormone receptor, plays an important role in development, proliferation, differentiation, metabolism, brain function, and cardiovascular system. […] To profile the Tox21 10K compound library in TR signaling, a cell-based GH3-TRE-Luc assay (GH3.TRE-Luc cell line, developed by the laboratory of Dr. Albertinka J. Murk, Wageningen University) was used to measure the inhibition of TR. GH3 (rat pituitary tumor) cells stably expressing a TR activity sensor consisting of two TR response elements and a luciferase reporter gene.
Tox21 Assay Protocol Summary: GH3.TRE-Luc cells were dispensed at 1500 cells/4 uL/well into 1536-well white solid bottom plates using a Multidrop Combi dispenser (Thermo Fisher Scientific Inc., Waltham, MA). After the assay plates were incubated at 37 C for 4 hours, 23 nL of library compound or DMSO controls was transferred to the assay plates by a pintool station (Kalypsys, San Diego, CA), followed by addition of 1 ul of T3 (1 nM, final concentration in the wells) to stimulate TR transactivation. The assay plates were incubated at 37 C for 23.5 h, and then 1 uL of CellTiter-Fluor reagent (Promega, Madision, WI) of measuring cytotoxicity was added to each well using a Bioraptr Flying Reagent Dispenser (FRD) workstation (Beckman Coulter, Indianapolis, IN, USA). The plates were incubated at 37 C and 5% CO2 for additional 30 min, and fluorescence intensity was measured by a ViewLux plate reader (PerkinElmer, Shelton, CT). For measuring luciferase reporter gene activity, 4 uL of ONE-Glo Luciferase Assay reagent (Promega) was added to each well using a Bioraptr FRD (Beckman Coulter), followed by 30 min incubation at room temperature. The luminescence intensity of plates was recorded by a ViewLux plate reader (PerkinElmer, Shelton, CT).
Potency means the concentration at half of the fitted maximal effect.

**Q.** With `CC1(C)C(=O)N(Cl)C(=O)N1Cl` as the molecule, how does the Potency read?
**A.** inactive

**Q.** For `CCCCCC(C)=O`, which Potency is on record?
**A.** inactive

**Q.** For `O=c1n(CCCN2CCN(c3cccc(Cl)c3)CC2)nc2ccccn12`, which Potency is on record?
**A.** inactive

**Q.** For `CC(C)(C)NC[C@H](O)COc1nsnc1N1CCOCC1`, which Potency is on record?
**A.** inactive

**Q.** Which Potency does the source give for `CC(C)c1ccc(C(C)C)cc1` here?
**A.** inactive

**Q.** For `Cc1cccc(C)c1[N+](=O)[O-]`, which Potency is on record?
**A.** inactive

**Q.** With `OCC(CO)(CO)CO` as the molecule, how does the Potency read?
**A.** inactive

**Q.** With `O=C(O)Cc1c[nH]c2ccccc12` as the molecule, how does the Potency read?
**A.** inactive

**Q.** Which Potency does the source give for `O=C(Cl)c1ccc(C(=O)Cl)cc1` here?
**A.** inactive

**Q.** With `CC/C(C)=N/O` as the molecule, how does the Potency read?
**A.** inactive

**Q.** For `Nc1nc(N)c2nc(-c3ccccc3)c(N)nc2n1`, which Potency is on record?
**A.** 55.1 µM (active) and 54.5 µM (active)

**Q.** Which Potency does the source give for `CC(COCC(C)OC(=O)c1ccccc1)OC(=O)c1ccccc1` (stereo not given) here?
**A.** inactive

**Q.** With `COc1c2ccoc2cc2oc(=O)ccc12` as the molecule, how does the Potency read?
**A.** inactive

**Q.** With `C=C(CC(=O)O)C(=O)O` as the molecule, how does the Potency read?
**A.** inactive

**Q.** For `CN1CCCC1=O`, which Potency is on record?
**A.** inactive

**Q.** For `CCCCC(CC)COC(=O)c1ccc(C(=O)OCC(CC)CCCC)cc1` (stereo not given), which Potency is on record?
**A.** inactive

**Q.** For `COc1ccccc1[N+](=O)[O-]`, which Potency is on record?
**A.** inactive

**Q.** Which Potency does the source give for `CCCOC(=O)NCCCN(C)C` here?
**A.** inactive

**Q.** For `CN1Cc2c(N)cccc2C(c2ccccc2)C1` (stereo not given), which “activity, negative = inhibition” value is on record?
**A.** 0.0334%

**Q.** Which Potency does the source give for `Cc1ccc(C)c(S(=O)(=O)O)c1` here?
**A.** inactive

**Q.** For `CC/C=C(\C(=O)N[C@@H]1C(=O)N2C(C(=O)OCOC(=O)C(C)(C)C)=C(COC(N)=O)CS[C@H]12)c1csc(N)n1`, which “activity, negative = inhibition” value is on record?
**A.** -14.5%

**Q.** For `CC(C=O)Cc1ccc(C(C)(C)C)cc1` (stereo not given), which Potency is on record?
**A.** 43.3 µM (active)

**Q.** Which activity, negative = inhibition does the source give for `CCCCCCCCCCCC(=O)N(C)CC(=O)O` here?
**A.** 7.52% [at 8.44 µM]

**Q.** What about the Potency of the same molecule?
**A.** 59.2 µM (active)

**Q.** For `Cc1cc(CC(=O)O)n(C)c1C(=O)c1ccc(Cl)cc1`, which Potency is on record?
**A.** inactive

**Q.** For `CS(=O)(=O)c1ccc(Cl)cc1`, which Potency is on record?
**A.** inactive

**Q.** Which Potency does the source give for `O=[N+]([O-])c1cc(C(F)(F)F)ccc1Cl` here?
**A.** inactive

**Q.** With `O=C1C(N(CO)C(=O)NCO)N(CO)C(=O)N1CO` (stereo not given) as the molecule, how does the Potency read?
**A.** inactive

**Q.** Which Potency does the source give for `CC(=O)OC[C@H]1O[C@@](COC(C)=O)(O[C@H]2O[C@H](COC(C)=O)[C@@H](OC(C)=O)[C@H](OC(C)=O)[C@H]2OC(C)=O)[C@@H](OC(C)=O)[C@@H]1OC(C)=O` here?
**A.** inactive

**Q.** For `CCCOCC(C)O` (stereo not given), which Potency is on record?
**A.** inactive

**Q.** With `Cc1cc(C)c(O)c(C)c1` as the molecule, how does the Potency read?
**A.** inactive

**Q.** With `CCCN(CCC)C(=O)SCC` as the molecule, how does the Potency read?
**A.** inactive

**Q.** Which Potency does the source give for `Brc1ccc(Oc2ccc(Br)cc2)cc1` here?
**A.** inactive

**Q.** With `CC(=O)OC/C=C(\C)CCC=C(C)C` as the molecule, how does the Potency read?
**A.** inactive

**Q.** Which Potency does the source give for `CCCCCCCCC(=O)O` here?
**A.** inactive

**Q.** For `CCn1cc(C(=O)O)c(=O)c2cc3c(cc21)OCO3`, which Potency is on record?
**A.** inactive

**Q.** Which Potency does the source give for `Cc1ccc([N+](=O)[O-])cc1N` here?
**A.** inactive

**Q.** Which Potency does the source give for `N#CCC(=O)O` here?
**A.** inactive

**Q.** With `O=C1OC(=O)c2c(Cl)c(Cl)c(Cl)c(Cl)c21` as the molecule, how does the Potency read?
**A.** inactive

**Q.** With `Cc1ccc(C(C)C)cc1` as the molecule, how does the Potency read?
**A.** inactive

From PubChem BioAssay (Tox21)
